Measurements published in PubChem BioAssay AID1159580 (chemical genetic matrix, 2015).
Out of some 5,500 compounds screened, about 2,000 (36%) were called active. Another 18% or so got no clear call; they are omitted. No stated cut-off is given here; in the data, active means normalized growth mostly below about 0.91 (no sharp cut-off); inconclusive means no clear call, values can overlap the other calls; inactive means mostly above about 0.92. Some of the results follow.

Test: chemical genetic growth profiling, strain panel (AID 1159580);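 further: tested at 20 µM; growth read once vehicle control cultures reached saturation at 30 °C; 1 = growth at the plate median or of vehicle wells; lower values mean less growth of the strain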
Conditions: S. cerevisiae deletion strains, growth OD

Measured: normalized growth

CC(C)(Oc1ccc(Cl)cc1)C(=O)O
inactive: locus YAL013W, strain DEP1, active compounds read low 1 | locus YAL021C, strain ccr4, active compounds read low 1.02 | locus YAL026C, strain drs2, active compounds read low 1.03 | locus YAL030W, strain snc1, active compounds read low 0.996 | locus YBL061C, strain skt5, active compounds read low 1.04 | locus YBR009C, strain hhf1, active compounds read low 0.988 | locus YBR021W, strain FUR4, active compounds read low 1.12 | locus YBR023C, strain chs3, active compounds read low 1.03 | locus YBR171W, strain sec66, active compounds read low 1.02 | locus YBR229C, strain ROT2, active compounds read low 0.998 | locus YBR231C, strain swc5, active compounds read low 0.997 | locus YBR279W, strain paf1, active compounds read low 1.02 | locus YCL011C, strain gbp2, active compounds read low 1 | locus YCL016C, strain dcc1, active compounds read low 1.03 | locus YCL029C, strain bik1, active compounds read low 0.956 | locus YCL069W, strain vba3, active compounds read low 1.01 | locus YCR088W, strain abp1, active compounds read low 1.01 | locus YDL005C, strain med2, active compounds read low 1.02 | locus YDL035C, strain GPR1, active compounds read low 0.997 | locus YDL040C, strain nat1, active compounds read low 0.996 | locus YDL074C, strain BRE1, active compounds read low 0.949 | locus YDL101C, strain DUN1, active compounds read low 0.986 | locus YDL134C, strain PPH21, active compounds read low 1 | locus YDL185W, strain tfp1, active compounds read low 0.938 | locus YDL192W, strain arf1, active compounds read low 0.981 | locus YDR001C, strain nth1, active compounds read low 1 | locus YDR069C, strain doa4, active compounds read low 1.01 | locus YDR101C, strain arx1, active compounds read low 0.979 | locus YDR137W, strain rgp1, active compounds read low 1.01 | locus YDR150W, strain NUM1, active compounds read low 0.995 | locus YDR159W, strain sac3, active compounds read low 0.949 | locus YDR162C, strain NBP2, active compounds read low 0.987 | locus YDR195W, strain ref2 0.979 | locus YDR297W, strain sur2, active compounds read low 0.99 | locus YDR318W, strain mcm21, active compounds read low 0.98 | locus YDR334W, strain swr1, active compounds read low 1 | locus YDR335W, strain msn5, active compounds read low 1.01 | locus YDR388W, active compounds read low 0.979 | locus YDR392W, strain spt3, active compounds read low 0.974 | locus YDR502C, strain sam2, active compounds read low 0.993 | locus YEL003W, strain gim4, active compounds read low 0.984 | locus YEL037C, strain rad23, active compounds read low 1.01 | locus YEL061C, strain CIN8 (second series), active compounds read low 1 | locus YEL061C, strain CIN8, active compounds read low 1 | locus YER015W, strain faa2, active compounds read low 1.01 | locus YER016W, strain bim1, active compounds read low 1.03 | locus YER110C, active compounds read low 0.983 | locus YER111C, strain swi4, active compounds read low 1.01 | locus YER155C, strain BEM2 (second series), active compounds read low 1.01 | locus YER155C, strain BEM2, active compounds read low 0.983 | locus YER167W, strain BCK2, active compounds read low 0.999 | locus YFR010W, strain ubp6, active compounds read low 0.976 | locus YGL078C, strain dbp3, active compounds read low 0.998 | locus YGL086W, strain mad1, active compounds read low 0.997 | locus YGL167C, strain pmr1, active compounds read low 1.01 | locus YGL173C, strain kem1, active compounds read low 0.982 | locus YGL227W, strain vid30, active compounds read low 0.993 | locus YGL240W, strain doc1, active compounds read low 1 | locus YGL248W, strain PDE1, active compounds read low 1 | locus YGL253W, strain hxk2, active compounds read low 1.01 | locus YGR078C, strain PAC10, active compounds read low 0.954 | locus YGR135W, strain pre9, active compounds read low 1.01 | locus YGR229C, strain SMI1, active compounds read low 1 | locus YGR252W, strain gcn5, active compounds read low 1.23 | locus YHR013C, strain ard1, active compounds read low 1.02 | locus YHR027C, strain rpn1, active compounds read low 1 | locus YHR030C, strain SLT2, active compounds read low 1 | locus YHR079C, strain IRE1 (second series), active compounds read low 0.964 | locus YHR094C, strain hxt1, active compounds read low 0.963 | locus YHR129C, strain ARP1, active compounds read low 0.988 | locus YHR142W, strain chs7, active compounds read low 1.04 | locus YHR200W, strain rpn10, active compounds read low 0.977 | locus YIL066C, strain RNR3, active compounds read low 0.99 | locus YIL073C, strain SPO22, active compounds read low 0.948 | locus YIL125W, strain kgd1, active compounds read low 0.98 | locus YIR030C, strain dcg1, active compounds read low 0.988 | locus YJL092W, strain hpr5, active compounds read low 1.02 | locus YJL095W, strain BCK1 (second series), active compounds read low 1.02 | locus YJL095W, strain BCK1, active compounds read low 0.976 | locus YJL115W, strain asf1, active compounds read low 1.01 | locus YJL129C, strain trk1, active compounds read low 1.03 | locus YJL134W, strain LCB3, active compounds read low 0.999 | locus YJL154C, strain vps35, active compounds read low 1.01 | locus YJL164C, strain tpk1, active compounds read low 0.993 | locus YJL166W, strain qcr8, active compounds read low 0.997 | locus YJL168C, strain set2, active compounds read low 0.976 | locus YJL187C, strain SWE1 (second series), active compounds read low 0.973 | locus YJR043C, strain POL32, active compounds read low 0.985
